Hits are enriched below; roughly 1.7% of the tested compounds scored in any of these assays.
p53ts 39C tox = p53ts cell cytotoxicity, nonpermissive temperature | H1299-p53A138V viability at 39C, ATP luminescence, 24 h | Potency, µM (top dose mostly 46.1 µM), for the others: at the highest dose activity change, negative = cell killing, hits mostly cytotoxic | 1.5% of 130,000 active | AID 902; further: on the % scale 0 is the no-effect control and ±100 the full control effect; nearly all actives have a fitted effect of over 55% in size
Peg3 imprint = induces erasure of genomic imprints in mouse ES cells. mouse ES Peg3-LacZ reporter, beta-gal luminescence, 40 h. Potency, µM (top dose mostly 60.7 µM), for inactives: at the top dose activity change, positive = activation, most hits filed as activators. 0.02% of 110,000 active. AID 1948
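Readout: BetaGlo luminescence (5 min, room temp) for LacZ from the normally silent maternal Peg3 allele in female Peg3LacZ-Neo ES cells. Cells 300/well, 40 h, 37C, 5% CO2. Data normalized per plate to negative controls.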
IkB sig inh = inhibitors of IkB signaling in ABC-DLBCL cells. ABC-DLBCL IkBa-CBG/CBR dual luciferase ratio, 4 h; response scale: scaled: untreated 0%, proteasome inhibitor 100%. Potency, µM (doses to about 57.1 µM), for inactives: at the top dose IkBa stabilization activation. 0.04% of 110,000 active. AID 445; active means well fitted curve in the direction sought with a large enough effect in the signal ratio, not every such curve was filed as active; inconclusive means small, poorly fitted or top-dose-only effect, or a change in a side signal; the % refers to the signal ratio;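 further: the direction sought is a rising ratio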
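In this assay, an IκBα–CBG68 fusion accumulates when IKK-driven degradation is blocked; native CBR normalizes for cell number. OCI-Ly3 cells were treated 4 h with compound and doxycycline, then green and red light read after Chroma-Glo addition.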
p53ts 32C tox = cytotoxicity in p53ts cells at permissive temperature | H1299-p53A138V at 32C, ATP luminescence viability, 24 h | Potency, µM (titrated, usually from 46.1 µM), for inactives: at the top dose activity change, negative = cytotoxicity, most hits filed as cytotoxic | 0.93% of 130,000 active;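 further: 0% = DMSO and -100% = full killing by reference compound; nearly all actives have a fitted effect of over 55% in size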
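H1299-p53 A138V cells (temperature-sensitive p53) exposed 24 h to up to 46 uM compound at 32C, where p53 is wild-type in conformation. Viability read as ATP luminescence and normalised to DMSO and 100 uM tamoxifen. AC50 fitted with the Hill equation.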
Starred values were filed as active, the others as inactive; ? = inconclusive; . = no result given; [ ] = dose if it differs, or a comment. Unless noted, the call rests on the fitted dose curve; in most records, active means well fitted curve in the direction sought with a large enough effect; inconclusive means small, poorly fitted or top-dose-only effect, or another doubt; inactive means no such curve, though single readings can be large; an effect the other way counts as inactive or inconclusive. Potency means the concentration at half of the fitted maximal effect.

SMILES	p53ts 39C tox	Peg3 imprint	IkB sig inh	p53ts 32C tox
O=C(CC(Nc1ccc(F)cc1)C(=O)OCC(=O)c1cccs1)c1ccccc1 (centres undefined)	-5%	.	.	.
COc1ccccc1N1CCN(c2ccc(-c3ccccc3)nn2)CC1	2µM*	.	4µM*	3.2µM*
COc1ccccc1NC(=O)c1cc2ccc3cccnc3c2[nH]1	7.9µM*	-12%[10.9 µM]	15%	10µM*
COC(=O)[C@@]1(C)CCC[C@@]2(C)c3ccc(O)c(C(C)C)c3CCC21 (some centres undefined)	20µM*	-36%	.	?
Cn1nc(C(=O)N2CCN(c3ccccc3)CC2)c2c1-c1ccccc1SC2	15%	-13%[10.9 µM]	3%	22%
CCCCN(C)CCCNC(=O)c1cc(-c2ccc(Br)s2)nc2ccccc12	13µM*	-7%[10.9 µM]	-5%	-11%
O=C(NC1CC1)c1ccc(Cn2c(SCc3ccccc3F)nc3cccnc32)cc1	.	.	.	16µM*
CCN(CC)c1ccc2c(C)cc(=O)oc2c1	-6%	-5%	-3%	-2%[1.84 µM]
C[C@@]12CC[C@@H]3[C@@H](CC[C@H]4C[C@@H](O)CC[C@]43C)[C@H]1CC[C@@H]2c1cc(C(F)(F)F)n[nH]1	-30%[9.22 µM]	-4%[10.9 µM]	-1%[11.4 µM]	-5%[9.22 µM]
O=C(OC1Cc2c(O)cc(O)cc2OC1c1cc(O)c(O)c(O)c1-c1c(C2Oc3cc(O)cc(O)c3CC2OC(=O)c2cc(O)c(O)c(O)c2)cc(O)c(O)c1O)c1cc(O)c(O)c(O)c1 (centres undefined)	3%	0%	.	3%
COc1ccc(CCNC(=O)CS(=O)Cc2nc(-c3ccc(C)cc3)oc2C)c(OC)c1 (centres undefined)	14%	20%[10.9 µM]	?	6%
Nc1ccc2ncccc2c1	3.2µM*	-28%	3%	?
CC1CCN(C(=O)c2cc(-c3ccc(Cl)cc3)on2)CC1	0%	4%[10.9 µM]	?	8%
CC(C)NC(=O)[C@H]1C[C@@H]1[C@H](NC(=O)OCc1ccccc1)c1ccccc1	-21%	-10%	.	-7%
COCC(=O)N1CCC[C@@]2(CCN(C(=O)Nc3ccc(OC)cc3)C2)C1	-2%	.	0%[11.4 µM]	0%
Cc1ccc(C)c(NC(=O)c2nc(S(=O)(=O)Cc3ccc(F)cc3)ncc2Cl)c1	4µM*	-34%[10.9 µM]	?	?
COc1nc(C)ccc1-c1noc(-c2ccco2)n1	13µM*	-67%	-3%	13µM*
CC(C)OCCCN1C(=O)c2[nH]nc(-c3ccccc3O)c2C1c1cccc(OCc2ccccc2)c1 (centres undefined)	?	-11%[10.9 µM]	?	?
CC(C)c1c(O)ccc2c1CCC1[C@@](C)(CO)CCC[C@@]21C (some centres undefined)	6%	-32%	.	9%
O=c1cc(-c2ccccc2)[nH]n1-c1nc2ccccc2s1	?	-17%	?	?
Cc1cc(C(=O)Nc2sc3c(c2C#N)CCC3)no1	13µM*	-52%	-2%	10µM*
Cc1ccc(C)c(-n2nnnc2Sc2nnnn2-c2ccccc2)c1	10µM*	-27%	?	-14%
COC(=O)[C@@]1(Cc2ccc(OC)cc2)[C@H]2c3cc(C(=O)N(C)C)n(Cc4ccccn4)c3C[C@H]2CN1C(=O)c1ccccc1	-6%	-12%	.	6%
O=C(Nc1ccc(N2CCOCC2)c(Cl)c1)c1ccco1	16µM*	-35%	4%	13µM*
c1ccc(-c2nnc(-c3ccccn3)nn2)nc1	?	-56%	?	?
SMILES	p53ts 39C tox	Peg3 imprint	IkB sig inh	p53ts 32C tox
CCOc1ccc(-c2cc(C(=O)NCCc3ccc(C)cc3)c3ccccc3n2)cc1	16µM*	-13%[10.9 µM]	-2%	-20%
CC(C)N(Cc1ccccc1)C(=O)COC(=O)c1ccc2c(c1)OCCO2	-9%	-12%	1%	5%
Cc1ccc(CSc2nc3cccnc3n2Cc2ccc(C(=O)NCCc3cccs3)cc2)cc1	.	.	.	5µM*
Cc1cc(C(=O)CN2C(=O)C3CC=CCC3C2=O)c(C)n1-c1ccccc1 (centres undefined)	13µM*	-22%	3%	10µM*
COc1ccc(-c2cc(C(F)(F)F)nc(S(=O)(=O)CCCC(=O)Nc3cccc(O)c3)n2)cc1OC	3.2µM*	-9%[10.9 µM]	?	?
COc1ccccc1OCCCCn1c(C2CC(=O)N(c3ccccc3Cl)C2)nc2ccccc21 (centres undefined)	20µM*	-6%[10.9 µM]	?	?
CCN(CC)S(=O)(=O)c1cc(C(=O)Nc2ccccc2C(=O)O)ccc1OC	?	-11%	4%	13µM*
CC(=O)c1c(C)[nH]c(C(=O)NCc2ccccn2)c1C	-12%	-13%	1%	-19%
O=S(=O)(NCC(Nc1ccc(Cl)cc1)c1ccccc1)c1ccccc1 (centres undefined)	22µM*	-1%[10.9 µM]	?	?
CCn1c(NC(C)=O)nc2ccccc21	26%	.	.	6%
O=C(Nc1cccnc1)Nc1ccc(F)c(Cl)c1	-25%	-18%	-3%	?
COC(=O)c1c(SCC(=O)Nc2cc(C)cc(C)c2)[nH]c2ccccc2c1=O	13µM*	-8%[10.9 µM]	?	?
CCCN1CCN(CCCNC(=O)C2CCCN(c3nc4ccc(OCC)cc4s3)C2)CC1 (centres undefined)	?	-22%	?	?
COc1ccc(CCNC(=O)c2ccc3c(c2)nc2n3CCCCC2)cc1OC	-9%	-14%[10.9 µM]	?	-14%
Cc1cccc(/C=C(\c2nc3ccccc3[nH]2)S(=O)(=O)c2ccccc2)c1	4.5µM*	.	.	4.5µM*
CCN(CC)CCCn1c(-c2ccccc2)nc2c(NCCOC)nc(C)nc21	-3%	-3%	.	-8%
C[C@@H](C(=O)Nc1ccc2ccccc2c1)[C@@H]1C[C@@]1(C)[C@@H](NC(=O)c1ccncc1Cl)c1ccccc1	-15%	-9%	.	3%
O=C(c1ccc2c(c1)N(Cc1cccc(Cl)c1)C(=O)c1ccccc1S2)N1CCOCC1	-25%	17%[10.9 µM]	?	14%
Cc1ccc(C)c(CN2C(=O)c3ccccc3S(=O)(=O)c3ccc(C(=O)N4CCc5ccccc54)cc32)c1	-21%	-8%[10.9 µM]	1%	14%
CCN(Cc1ccccc1)S(=O)(=O)c1cc(C(=O)NCC2CCCCC2)ccc1OC	2%	.	.	.
Fc1ccc(Nc2nc(-c3ccoc3)nc3ccccc23)cc1	15%	2%	0%[11.4 µM]	18%
Cc1cc(C)cc(NC(=O)Cn2cc(C(=O)C3CCCCC3)c3ccccc32)c1	10µM*	1%[10.9 µM]	13%	?
CCN(CC)c1ccc2c(Cl)c(Br)c(=O)oc2c1	?	.	?	13µM*
O=C(Nc1ccc(-c2cn3ccsc3n2)cc1)C1CC1	5µM*	-38%	0%	6.3µM*

High-throughput results (PubChem)
